Results: the supplement of paper PMC12669032

Legend:
Assay in all cases: growth AUC relative to DMSO control (median of replicates) (fraction); higher = more growth (less inhibition), active = hit call of the paper
Details in all cases: 20 µM; 24 h;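 active = AUC reduced over 20% with Padj below 0.05 in at least 2 of 3 replicates; inactive = otherwise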
Akkermansia muciniphila = system: Akkermansia muciniphila
Method in brief: (§1)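 Each value is the median of three biological replicates, grown on separate days, of a gut bacterial monoculture incubated anaerobically at 37 °C in mGAM with 20 µM compound (1% DMSO). Cultures started at OD600 0.05 and were read at OD600 hourly for 24 h, with the minimum OD set to 0. Area under the growth curve was normalised to the plate median of solvent-only wells, or to row and column medians on the industrial chemical plate.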

Bacteroides caccae = system: Bacteroides caccae
Method in brief: as §1

Bacteroides clarus = system: Bacteroides clarus
Method in brief: as §1

Bacteroides dorei = system: Bacteroides dorei
Method in brief: as §1

Bacteroides stercoris = system: Bacteroides stercoris
Method in brief: as §1

[1] = system: Bacteroides thetaiotaomicron
Method in brief: as §1

Bacteroides uniformis = system: Bacteroides uniformis
Method in brief: as §1

[2] = system: Bifidobacterium longum subsp. longum
Method in brief: as §1

Clostridium difficile = system: Clostridium difficile
Method in brief: as §1

Collinsella aerofaciens = system: Collinsella aerofaciens
Method in brief: as §1

Coprococcus comes = system: Coprococcus comes
Method in brief: as §1

Escherichia coli ED1a = system: Escherichia coli ED1a
Method in brief: as §1

Escherichia coli IAI1 = system: Escherichia coli IAI1
Method in brief: as §1

Eubacterium rectale = system: Eubacterium rectale
Method in brief: as §1

[3] = system: Fusobacterium nucleatum subsp. animalis
Method in brief: as §1

Lactobacillus gasseri = system: Lactobacillus gasseri
Method in brief: as §1

Lactobacillus paracasei = system: Lactobacillus paracasei
Method in brief: as §1

Odoribacter splanchnicus = system: Odoribacter splanchnicus
Method in brief: as §1

[4] = system: Parabacteroides distasonis
Method in brief: as §1

Parabacteroides merdae = system: Parabacteroides merdae
Method in brief: as §1

Measured: growth AUC

ClC1=C(Cl)C2(Cl)C(CBr)CC1(Cl)C2(Cl)Cl (stereo not given)
inactive: Akkermansia muciniphila 1.02 | Bacteroides caccae 1.04 | Bacteroides clarus 1.02 | Bacteroides dorei 0.999 | Bacteroides stercoris 1.02 | [1] 1.01 | Bacteroides uniformis 0.982 | [2] 1.01 | Clostridium difficile 0.985 | Collinsella aerofaciens 0.957 | Coprococcus comes 0.994 | Escherichia coli ED1a 0.956 | Escherichia coli IAI1 0.986 | Eubacterium rectale 1.01 | [3] 0.969 | Lactobacillus gasseri 0.858 | Lactobacillus paracasei 1.03 | Odoribacter splanchnicus 1.01 | [4] 0.973 | Parabacteroides merdae 0.973

CCNP(=S)(OC)O/C(C)=C/C(=O)OC(C)C (stereo not given)
inactive: Akkermansia muciniphila 0.983 | Bacteroides caccae 0.966 | Bacteroides clarus 0.957 | Bacteroides dorei 0.998 | Bacteroides stercoris 1 | [1] 0.953 | Bacteroides uniformis 0.993 | [2] 0.983 | Clostridium difficile 0.986 | Collinsella aerofaciens 1.01 | Coprococcus comes 0.987 | Escherichia coli ED1a 1 | Escherichia coli IAI1 0.951 | Eubacterium rectale 1.13 | [3] 0.981 | Lactobacillus gasseri 0.968 | Lactobacillus paracasei 0.994 | Odoribacter splanchnicus 0.956 | [4] 0.991 | Parabacteroides merdae 0.963

COc1cccc(C(=O)NN(C(=O)c2cc(C)cc(C)c2)C(C)(C)C)c1C
inactive: Akkermansia muciniphila 1.14 | Bacteroides caccae 0.966 | Bacteroides clarus 0.996 | Bacteroides dorei 0.933 | Bacteroides stercoris 0.951 | [1] 0.986 | Bacteroides uniformis 0.958 | [2] 0.975 | Clostridium difficile 0.969 | Collinsella aerofaciens 0.92 | Coprococcus comes 1.01 | Escherichia coli ED1a 0.974 | Escherichia coli IAI1 0.97 | Eubacterium rectale 1.07 | [3] 0.884 | Lactobacillus gasseri 0.818 | Lactobacillus paracasei 0.947 | Odoribacter splanchnicus 0.966 | [4] 0.86 | Parabacteroides merdae 0.908

CC1(C)OC(c2ccco2)CN1C(=O)C(Cl)Cl (stereo not given)
inactive: Akkermansia muciniphila 0.918 | Bacteroides caccae 1 | Bacteroides clarus 0.942 | Bacteroides dorei 1 | Bacteroides stercoris 1.03 | [1] 0.992 | Bacteroides uniformis 1.02 | [2] 1.03 | Clostridium difficile 0.956 | Collinsella aerofaciens 1.02 | Coprococcus comes 1.03 | Escherichia coli ED1a 1.01 | Escherichia coli IAI1 0.994 | Eubacterium rectale 0.803 | [3] 0.934 | Lactobacillus gasseri 1.07 | Lactobacillus paracasei 0.976 | Odoribacter splanchnicus 1.05 | [4] 0.99 | Parabacteroides merdae 0.968

O=c1[nH]c(Cl)c(Cl)cc1Cl
inactive: Akkermansia muciniphila 0.98 | Bacteroides caccae 1.04 | Bacteroides clarus 0.967 | Bacteroides dorei 0.991 | Bacteroides stercoris 1.05 | [1] 1.11 | Bacteroides uniformis 0.978 | [2] 0.981 | Clostridium difficile 0.95 | Collinsella aerofaciens 1.01 | Coprococcus comes 0.998 | Escherichia coli ED1a 0.952 | Escherichia coli IAI1 0.983 | Eubacterium rectale 0.991 | [3] 1.04 | Lactobacillus gasseri 0.928 | Lactobacillus paracasei 0.984 | Odoribacter splanchnicus 0.942 | [4] 0.921 | Parabacteroides merdae 1.01

Clc1ccc(C(c2ccc(Cl)cc2)C(Cl)Cl)cc1
active: Bacteroides stercoris 0.662
inactive: Akkermansia muciniphila 1.03 | Bacteroides caccae 0.927 | Bacteroides clarus 0.899 | Bacteroides dorei 0.888 | [1] 0.933 | Bacteroides uniformis 0.984 | [2] 1.06 | Clostridium difficile 1.03 | Collinsella aerofaciens 0.873 | Coprococcus comes 1.01 | Escherichia coli ED1a 1.02 | Escherichia coli IAI1 0.984 | Eubacterium rectale 1.01 | [3] 1.07 | Lactobacillus gasseri 0.956 | Lactobacillus paracasei 0.994 | Odoribacter splanchnicus 0.951 | [4] 1.02 | Parabacteroides merdae 0.918

Cc1ccc(-c2c(Cl)nc(C#N)n2S(=O)(=O)N(C)C)cc1
active: Bacteroides uniformis 0.639 | [4] 0.551
inactive: Akkermansia muciniphila 0.913 | Bacteroides caccae 0.844 | Bacteroides clarus 0.817 | Bacteroides dorei 0.904 | Bacteroides stercoris 0.931 | [1] 0.906 | [2] 1.03 | Clostridium difficile 0.96 | Collinsella aerofaciens 1.02 | Coprococcus comes 1.03 | Escherichia coli ED1a 0.944 | Escherichia coli IAI1 1.02 | Eubacterium rectale 0.992 | [3] 1.09 | Lactobacillus gasseri 1 | Lactobacillus paracasei 1.03 | Odoribacter splanchnicus 0.989 | Parabacteroides merdae 0.818

N#Cc1sc2c(=O)c3ccccc3c(=O)c=2sc1C#N
inactive: Akkermansia muciniphila 0.95 | Bacteroides caccae 0.982 | Bacteroides clarus 0.948 | Bacteroides dorei 0.979 | Bacteroides stercoris 0.783 | [1] 0.974 | Bacteroides uniformis 0.882 | [2] 0.84 | Clostridium difficile 0.968 | Collinsella aerofaciens 1.09 | Coprococcus comes 0.921 | Escherichia coli ED1a 0.945 | Escherichia coli IAI1 0.957 | Eubacterium rectale 0.911 | [3] 0.881 | Lactobacillus gasseri 1.01 | Lactobacillus paracasei 0.875 | Odoribacter splanchnicus 0.926 | [4] 0.928 | Parabacteroides merdae 0.968

O=C(NC(=O)c1ccccc1Cl)Nc1ccc(OC(F)(F)F)cc1
inactive: Akkermansia muciniphila 1.06 | Bacteroides caccae 0.915 | Bacteroides clarus 0.964 | Bacteroides dorei 0.927 | Bacteroides stercoris 0.802 | [1] 0.962 | Bacteroides uniformis 1.01 | [2] 0.986 | Clostridium difficile 0.946 | Collinsella aerofaciens 0.937 | Coprococcus comes 0.949 | Escherichia coli ED1a 0.97 | Escherichia coli IAI1 0.952 | Eubacterium rectale 1.04 | [3] 0.728 | Lactobacillus gasseri 0.856 | Lactobacillus paracasei 0.892 | Odoribacter splanchnicus 1.04 | [4] 0.965 | Parabacteroides merdae 0.971

Nc1cccc(Cl)c1Cl
inactive: Akkermansia muciniphila 0.928 | Bacteroides caccae 1.04 | Bacteroides clarus 1 | Bacteroides dorei 0.999 | Bacteroides stercoris 1.18 | [1] 0.999 | Bacteroides uniformis 1.02 | [2] 0.921 | Clostridium difficile 0.999 | Collinsella aerofaciens 1.06 | Coprococcus comes 1.01 | Escherichia coli ED1a 1.04 | Escherichia coli IAI1 1.03 | Eubacterium rectale 0.947 | [3] 1.1 | Lactobacillus gasseri 1.05 | Lactobacillus paracasei 0.962 | Odoribacter splanchnicus 0.991 | [4] 1.02 | Parabacteroides merdae 0.998

CCN(CC)C(=S)[S-].O.O.O.[Na+]
inactive: Akkermansia muciniphila 0.862 | Bacteroides caccae 0.981 | Bacteroides clarus 1.01 | Bacteroides dorei 0.978 | Bacteroides stercoris 1.08 | [1] 0.848 | Bacteroides uniformis 1.01 | [2] 0.961 | Clostridium difficile 1.04 | Collinsella aerofaciens 0.925 | Coprococcus comes 0.964 | Escherichia coli ED1a 0.972 | Escherichia coli IAI1 0.976 | Eubacterium rectale 0.983 | [3] 1.09 | Lactobacillus gasseri 1.01 | Lactobacillus paracasei 0.978 | Odoribacter splanchnicus 1 | [4] 0.982 | Parabacteroides merdae 0.873

CCOP(=S)(OCC)Oc1cc(C)nc(C(C)C)n1
inactive: Akkermansia muciniphila 1.04 | Bacteroides caccae 1.02 | Bacteroides clarus 1 | Bacteroides dorei 1.03 | Bacteroides stercoris 0.972 | [1] 1.01 | Bacteroides uniformis 1.02 | [2] 0.972 | Clostridium difficile 1.02 | Collinsella aerofaciens 0.986 | Coprococcus comes 0.982 | Escherichia coli ED1a 1 | Escherichia coli IAI1 0.992 | Eubacterium rectale 1.12 | [3] 1.03 | Lactobacillus gasseri 1.02 | Lactobacillus paracasei 1.03 | Odoribacter splanchnicus 0.999 | [4] 0.924 | Parabacteroides merdae 1

CC(C)OC(=O)Nc1cccc(Cl)c1
inactive: Akkermansia muciniphila 1.06 | Bacteroides caccae 0.915 | Bacteroides clarus 0.985 | Bacteroides dorei 0.948 | Bacteroides stercoris 1.04 | [1] 1.02 | Bacteroides uniformis 0.984 | [2] 0.981 | Clostridium difficile 1.01 | Collinsella aerofaciens 0.963 | Coprococcus comes 1.02 | Escherichia coli ED1a 1.01 | Escherichia coli IAI1 0.965 | Eubacterium rectale 1.07 | [3] 1.06 | Lactobacillus gasseri 0.85 | Lactobacillus paracasei 0.985 | Odoribacter splanchnicus 1.13 | [4] 0.965 | Parabacteroides merdae 1.06

Nc1c(Cl)c(F)nc(OCC(=O)O)c1Cl
inactive: Akkermansia muciniphila 0.886 | Bacteroides caccae 1.01 | Bacteroides clarus 0.968 | Bacteroides dorei 1.01 | Bacteroides stercoris 0.999 | [1] 0.991 | Bacteroides uniformis 0.955 | [2] 0.917 | Clostridium difficile 1.01 | Collinsella aerofaciens 0.97 | Coprococcus comes 0.99 | Escherichia coli ED1a 0.992 | Escherichia coli IAI1 1.03 | Eubacterium rectale 0.918 | [3] 0.971 | Lactobacillus gasseri 1.11 | Lactobacillus paracasei 1.16 | Odoribacter splanchnicus 1 | [4] 0.972 | Parabacteroides merdae 1.01

CNC(=O)Oc1cccc2c1OC(C)(C)O2
inactive: Akkermansia muciniphila 0.915 | Bacteroides caccae 1.07 | Bacteroides clarus 1.01 | Bacteroides dorei 0.982 | Bacteroides stercoris 1.02 | [1] 1.04 | Bacteroides uniformis 0.997 | [2] 1.06 | Clostridium difficile 1.06 | Collinsella aerofaciens 1 | Coprococcus comes 1.02 | Escherichia coli ED1a 1 | Escherichia coli IAI1 0.993 | Eubacterium rectale 0.967 | [3] 1.01 | Lactobacillus gasseri 1.11 | Lactobacillus paracasei 0.984 | Odoribacter splanchnicus 1.02 | [4] 1.02 | Parabacteroides merdae 1.02
